Results on 33 molecules are retold here after PubChem BioAssay.

Structures are written as SMILES. The list shows a part of the results. A number with no mark means an inactive call. The source made the active and inactive calls.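 Rule for the calls, unless noted: active = mean activation across triplicate tests above the threshold derived from the earlier primary screen (cut at about 5.5% in these data); inactive = the rest.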

The target of assay [1] is Oxysterols receptor LXR-beta (Homo sapiens) (UniProt P55055). Nature of the assay: LXR agonists, Gal4 luciferase reporter, confirmation, counter-screen for hcDAF-12 agonist project, cell-based, luminescence, HEK293, H. contortus campaign (AID 743027;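 active = mean percent activation of the reporter above a cutoff set as the average over tested compounds plus their standard deviation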). The following applies: HEK293 Gal4-LXR tk-luc reporter, 24 h, at 6.8 µM, stronger effect = higher value, normalized: DMSO 0%, positive control 100%. (In general: A reporter such as luciferase makes a cellular process visible.)

Assay [2] relates to Nuclear hormone receptor DAF-12 (Haemonchus contortus). Briefly: H. contortus DAF-12 receptor agonists, confirmation, cell-based, luminescence, HEK293, lit1-tk-luc, triplicate (AID 743032).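 Note: 0% = DMSO only wells and 100% = 3 µM Δ7-dafachronic acid.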 The following applies: HEK293 hcDAF-12 lit1-tk-luc reporter, at 6.8 µM, stronger effect = higher value, % of Δ7-dafachronic acid response.
Assay [3] relates to DAF-12 nuclear receptor (Heterodera glycines), GAL4-LBD fusion. Briefly: H. glycines DAF-12 receptor agonists, confirmation, cell-based, luminescence, HEK293, GAL4-LBD fusion (AID 743050;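 active = mean activation over triplicate wells above the hit cutoff derived from the earlier primary screen, cut at about 11% in these data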;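 note: 0% = DMSO low control and 100% = 2 mM sodium butyrate high control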). The following applies: HEK293 GAL4-hgDAF12 luciferase reporter, agonist mode; at 6.8 µM; stronger effect = higher value; percent of butyrate response.
Assay [4] has as its target Oxysterols receptor LXR-beta (Homo sapiens) (UniProt P55055). Briefly: LXR agonists, Gal4 luciferase reporter, confirmation, counter-screen for hgDAF-12 agonist project, cell-based, luminescence, HEK293, H. glycines campaign (AID 743051;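 active = mean activation of the triplicate above a set limit carried over from the primary screen, none filed active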). To be noted: 24 h, at 6.8 µM, stronger effect = higher value.
The target in assay [5] is Galanin receptor type 2 (Homo sapiens) (UniProt O43603). Nature of the assay: GALR2 antagonists, retest of hits, confirmation, cell-based (AID 866; in the data active = inhibition above about 27%;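 note: cells stimulated with galanin at about its EC80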). The following applies: GALR2-expressing cells, antagonist mode, at 4 µM, stronger effect = higher value.
Assay [6] in a line: inhibitors of NFAT-driven beta-lactamase reporter, confirmation, counter-screen for GALR2 antagonist project, CHO NFAT-bla cells, FRET readout (AID 867;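 active = inhibition above the mean inhibition across tested compounds plus 3 SD, cut at about 27% in these data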;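 note: 0% = 500 nM thapsigargin stimulated wells and 100% = unstimulated BSA only wells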). To be noted: thapsigargin-stimulated, at 4.2 µM, stronger effect = higher value. In general terms: Counterscreens check selectivity or assay interference.

Chain of Oxysterols receptor LXR-beta (Homo sapiens) (P55055 whole entry, looked up, the tested form may be a part): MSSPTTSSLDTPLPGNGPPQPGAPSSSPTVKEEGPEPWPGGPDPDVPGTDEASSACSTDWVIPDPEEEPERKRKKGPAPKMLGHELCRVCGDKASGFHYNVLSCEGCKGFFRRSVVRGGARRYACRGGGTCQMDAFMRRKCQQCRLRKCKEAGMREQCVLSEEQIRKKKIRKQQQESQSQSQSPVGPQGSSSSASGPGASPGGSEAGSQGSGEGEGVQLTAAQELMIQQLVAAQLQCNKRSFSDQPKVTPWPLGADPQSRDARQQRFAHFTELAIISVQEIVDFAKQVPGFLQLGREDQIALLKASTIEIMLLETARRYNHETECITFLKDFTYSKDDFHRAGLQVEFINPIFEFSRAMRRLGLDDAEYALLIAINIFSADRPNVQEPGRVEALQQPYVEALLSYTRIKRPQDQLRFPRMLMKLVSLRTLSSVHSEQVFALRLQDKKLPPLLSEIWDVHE
Chain of Galanin receptor type 2 (Homo sapiens) (O43603 whole entry, looked up): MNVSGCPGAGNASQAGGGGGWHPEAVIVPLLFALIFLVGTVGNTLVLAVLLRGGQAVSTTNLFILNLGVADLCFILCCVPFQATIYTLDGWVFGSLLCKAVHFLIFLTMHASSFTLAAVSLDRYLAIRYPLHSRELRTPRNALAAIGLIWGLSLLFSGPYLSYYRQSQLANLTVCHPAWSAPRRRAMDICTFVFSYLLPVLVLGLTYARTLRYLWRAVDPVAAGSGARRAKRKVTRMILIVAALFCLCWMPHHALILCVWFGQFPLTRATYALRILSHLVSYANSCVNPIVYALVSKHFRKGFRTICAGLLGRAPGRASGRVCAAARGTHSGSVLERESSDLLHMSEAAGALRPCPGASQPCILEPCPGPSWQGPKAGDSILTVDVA

As to `COc1ccc(C2COC(=O)C2=N)c(NC(=O)c2ccccc2)c1` (stereo not given), the activation in assay [1] was -0.25%; in assay [2] it was 4.45%.

Turning to `Cc1cccc(-c2nc3ccccc3c(=O)n2NC(=O)Cc2ccc(Cl)cc2)c1`, the activation in assay [1] was -0.04%; in assay [2], 0.97%.

As to `O=C(Nc1ccc(Cl)cc1)C1c2cccc[n+]2CC(=O)N1Cc1ccc2c(c1)OCO2` (stereo not given), the activation in assay [1] was -0.2%; in assay [2], 2.78%.

Take `O=C(O)c1ccccc1CSc1nc2ccccc2s1`: the figures for the activation in assay [1] and in assay [2] were 0.24% and 9.05% (active), respectively.

As for `Cc1cc(C)nc(Nc2n[nH]c(-c3ccccc3N)n2)n1`, the activation in assay [1] was 2.12%; in assay [2] it was 8.91% (active).

Consider `COC(=O)C1=NN(c2ccccc2)C2C(=O)N(c3ccccc3OC)C(=O)C12` (stereo not given), for which the activation is -0.15% in assay [1] and -0.03% in assay [2].

Consider `Cc1ccc2cc(/C=N/Nc3ccc(C(=O)O)cc3)c(Cl)nc2c1`, for which the activation in assay [1] was 0.97%; in assay [2], 8.18% (active).

`Cc1cc(O)c(C(=O)/C=C/c2c(F)c(F)c(F)c(F)c2F)c(=O)o1`: the activation is -0.23% in assay [1] and -1.06% in assay [2].

Regarding `C/C(=N/NC(=O)c1ccc(Br)o1)c1ccc(C)o1`, the activation in assay [1] was -0.01%; in assay [2], 4.27%.

Regarding `CCS(=O)(=O)N1Cc2ccccc2CC1C(=O)Nc1nc2ccc(F)cc2s1` (stereo not given), the activation in assay [1] was 0.39%; in assay [2], 6.53% (active).

Regarding `O=C(CN1CCCCC1)NC(=O)Nc1ccccc1F`, the activation in assay [1] was 0.17%; in assay [2], 1.2%.

Turning to `NS(=O)(=O)c1ccccc1NC(=O)c1c(O)c2ccccc2[nH]c1=O`, the activation in assay [1] is 1.36%; in assay [2] it was 9.27% (active).

Turning to `COc1ccccc1OCC(=O)O/N=C(\N)c1ccccn1`, the activation is 0.86% in assay [1] and 5.68% (active) in assay [2].

Take `Cc1c(C(=O)Nc2ccccn2)oc2ccc(Br)cc12`: the activation in assay [1] is 1.8%; in assay [2], 15.4% (active).

For `c1ccc(-c2cc(-c3ccccc3)[nH]n2)cc1`, the activation in assay [1] is 1.43%; in assay [2], 15.7% (active).

As to `Cc1ccc(-c2nc3ccccc3[nH]2)cc1N`, the activation in assay [1] was 2.07%; in assay [2], 10.4% (active).

With `NC(=O)c1c(NC(=O)c2ccccc2)sc2c1CCCC2`, the activation is 1.21% in assay [1] and 13.6% (active) in assay [2].

Take `COc1ccc(-c2cn3ccc(C)cc3n2)cc1`: the activation in assay [1] was 1.71%; in assay [2], 9.09% (active).

Turning to `COc1ccccc1-c1nnc(NC(=O)c2ccc3ncsc3c2)o1`, the activation is 0.28% in assay [1] and 10.3% (active) in assay [2].

With `COc1ccc(C2=NOC(COC(=O)c3ccc4ccccc4n3)C2)cc1` (stereo not given), the results for the activation in assay [1] and in assay [2] were 0.05% and 4.94%, respectively.

On to `COc1ccc(C(=O)C[n+]2ccc(C)cc2)cc1`, for which the activation is -0.34% in assay [1] and 0.77% in assay [2].

For `Cc1ccc(NN=Nc2nc3c([nH]2)c(=O)n(C)c(=O)n3C)cc1`, the figures for the activation in assay [1] and in assay [2] were -0.08% and 3.07%, respectively.

`Clc1ccc2nc(CSc3ccccc3)cn2c1`: the activation in assay [3] was 13.2% (active); in assay [4], 0.71%.

Turning to `Cc1cc(N=Nc2ccc3ccccc3c2)ccc1O`, the activation was 1.85% in assay [1], 8.43% (active) in assay [2], 24.5% (active) in assay [3] and 1.16% in assay [4].

In the case of `Clc1ccc(Nc2ccc3ccccc3n2)cc1`, the activation in assay [1] is 2.07%; in assay [2], 15% (active); in assay [3], 28.6% (active); in assay [4] it was 1.31%.

Turning to `O=C(/C=C/c1cnc2ccccc2n1)NC1CCCCCC1`, the activation in assay [1] was 0.79%; in assay [2], 4.58%.

Turning to `O=C(NC(=O)c1ccccc1)Nc1ccccc1O`, the activation in assay [1] was 1.94%; in assay [2], 13.2% (active); in assay [3], 19.6% (active); in assay [4], 1.13%.

Regarding `Oc1ccccc1-c1cc(-c2ccc(Cl)cc2)n[nH]1`, the activation in assay [1] is 1.85%; in assay [2], 14.7% (active); in assay [3], 29.5% (active); in assay [4] it was 1.15%.

Take `Cn1c(-c2ccco2)nc2cc3ccccc3cc21`: the inhibition is 32.7% (active) in assay [5] and 15.4% in assay [6]. The activation in assay [1] is 2.33%; in assay [2], 17.3% (active).

Regarding `c1cnc(N2CCN(c3ccc4ccccc4n3)CC2)nc1`, the activation in assay [1] was 0.85%; in assay [2], 5.39%; in assay [3], 16.9% (active); in assay [4], 0.78%.

On to `CC(/C=N/NC(=O)c1cc(-c2ccc3ccccc3c2)n[nH]1)=C\c1ccco1`, for which the activation was 1.68% in assay [3] and 0.14% in assay [4].

With `CN(C)S(=O)(=O)c1ccc2oc(SCC(=O)Nc3ccccc3F)nc2c1`, the results for the activation in assay [3] and in assay [4] were 15.5% (active) and 0.66%, respectively.

For `Cc1ccc(SCCSc2ncccn2)cc1`, the activation in assay [1] was 1.19%; in assay [2], 7.13% (active); in assay [3], 14.6% (active); in assay [4], 0.89%.

The term inhibition denotes how much of the control response was suppressed.
